FGF22 binding: binders of recombinant human FGF22 by thermal shift; Q9HCT0; SYPRO orange fluorescence; percent of sucrose octasulfate shift, DMSO zero; activity (Tm shift, normalised), % at 9.99 µM; AID 651658; 1.5% of 340,000 active;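 active means mean Tm shift, scaled 0 neutral to 100 positive control, at about 1.3% or above, every replicate too, limit read from the data; inconclusive means no clear call, values can overlap the other calls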
Target sequence (Q9HCT0 whole entry, looked up): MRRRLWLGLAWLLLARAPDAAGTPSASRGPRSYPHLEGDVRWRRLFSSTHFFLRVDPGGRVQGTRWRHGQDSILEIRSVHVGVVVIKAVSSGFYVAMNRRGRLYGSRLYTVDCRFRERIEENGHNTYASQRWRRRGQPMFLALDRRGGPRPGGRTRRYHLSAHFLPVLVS
MLL AF4-AF9 inh: blocks AF4 peptide binding to human AF9; 0.47% of 350,000 active; AlphaScreen, biotin-AF4 peptide binding to FLAG-AF9; inhibition, % at 10 µM; P42568;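 active means every replicate reaching a set inhibition limit, whatever the replicate mean, cut at about 25% in these data; inconclusive means mean inhibition reaches that limit but some replicates miss it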
Wnt bcat act: activators of Wnt/beta-catenin signaling; AID 743398; activation, % at 9.35 µM; 1.2% of 300,000 active; Wnt/beta-catenin reporter cell assay, activator, plate reader; in the data active means activation above about 30%, passing the limit was not always enough; inconclusive means no clear call, values can overlap the other calls
SMARCA2 activ: activators of SMARCA2 function; MG213 cells, MMTV-luciferase reporter, dexamethasone, overnight; activation, % at 9.1 µM; 1% of 370,000 active; in the data active means activation above about 7.8%
esBAF inh: blocks esBAF chromatin remodeling in mouse ES cells; reporter increase, % at 12.5 µM; Bmi1-luciferase knock-in reporter, 24 h; 100% = twice the neutral-well signal; AID 602393; 2% of 350,000 active; in the data active means activation above about 40%; inconclusive means no clear call, values can overlap the other calls;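 further: a rise in the Bmi1 reporter signal indicates esBAF inhibition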
MITF act: activators of MITF-driven TRPM1 promoter activity in SK-MEL-5 cells. SK-MEL-5 TRPM1-promoter luciferase, 24 h; % of positive control, neutral wells = 0. activation, % at 12.5 µM. 0.75% of 300,000 active. AID 588334;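 active means mean activation of at least 80% with every replicate also reaching 80%; inconclusive means mean reaches 80% but some replicate falls short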
AlphaScreen intf: counter-screen: AlphaScreen signal interference | shares compounds with MLL AF4-AF9 inh | signal luminescence | AC50, µM (doses to about 12 µM) | 45% of 530 active | AID 720494; cut-off not given, nearly all actives have AC50 up to about 14 µM
Numbers stand for hits; – = inactive; ? = inconclusive; · = no result shown. A selection: hits, their analogues and other compounds. The true share with any hit is near 4.3%.

SMILES	FGF22 binding	MLL AF4-AF9 inh	Wnt bcat act	SMARCA2 activ	esBAF inh	MITF act	AlphaScreen intf
CC(=O)Nc1cccc(OCc2cccc([N+](=O)[O-])c2)c1	–	–	–	–	·	–	·
CC(Sc1nc(-c2ccccc2)cc(C(F)(F)F)n1)C(=O)N1CCOCC1 (stereo not drawn)	·	·	–	–	–	–	·
CCCNC(=O)Nc1ccc2c(c1)C(=O)N(C)C[C@@H](OC)[C@H](C)CN(C(=O)C1CCOCC1)[C@@H](C)CO2	–	–	·	·	–	·	·
Cc1noc(C)c1NC(=O)N(C)C[C@H]1Oc2ccc(NS(=O)(=O)c3ccc(Cl)cc3)cc2C(=O)N([C@H](C)CO)C[C@H]1C	–	–	·	·	–	·	·
O=C(O)CCCNc1cc(N2CCN(C(=O)c3ccco3)CC2)c2noc3c2c1C(=O)c1ccccc1-3	–	37	–	–	–	–	–
Cc1csc(Nc2ccccc2)[n+]1-c1ccccc1	43	28	–	–	·	–	–
COC(=O)C1=CC(C(=O)c2cccs2)=NN(c2ccc(OC)cc2)C1C(=O)OC (stereo not drawn)	–	32.4	–	–	·	–	–
CCOC(=O)/C(C#N)=C/c1c(N2CCN(Cc3ccc4c(c3)OCO4)CC2)nc2c(C)cccn2c1=O	–	38.9	–	–	·	·	–
CCC1(c2ccccc2)NC(=O)N(CC#N)C1=O (stereo not drawn)	–	–	–	–	–	–	·
CN(C)c1ccc(/C=C2/C[N+](C)(C)C/C(=C/c3ccc(N(C)C)cc3)C2=O)cc1	–	56.3	–	–	·	·	5.83µM
Cc1ccsc1/C=N/N1CCN(Cc2ccccc2)CC1	–	27	–	–	–	–	–
CC(C)NC(=O)N(C)C[C@H]1OCCCC[C@H](C)Oc2ccc(N(C)C)cc2C(=O)N([C@@H](C)CO)C[C@@H]1C	–	–	·	·	·	·	·
CN1CCN(CCCCOc2ccccc2C=O)CC1	–	33	–	–	–	–	–
C[C@@H](O)C#Cc1cnc2c(c1)C(=O)N([C@@H](C)CO)C[C@H](C)[C@H](CN(C)Cc1ccc(-c3ccccc3)cc1)O2	·	·	·	·	–	·	·
C#CCOCCOCCOCCNc1nc(N2CCN(C(=O)[C@H](CCCN=C(N)N)n3cc(C(N)[C@@H](C)CC)nn3)CC2)nc(N2CCN(C(=O)[C@H](CCCCN)n3cc([C@@H](N)CC(N)=O)nn3)CC2)n1 (stereo partly drawn)	–	36.8	–	–	–	–	–
COc1cc(CNc2ccc3[nH]c(=O)[nH]c3c2)ccc1OCc1ccc(F)cc1	–	–	–	–	–	·	·
Oc1c(C(c2ccccn2)N2CCCCC2)cc(Cl)c2cccnc12 (stereo not drawn)	–	57.7	58.8	–	·	–	8.67µM
CC(C)CC#Cc1ccc2c(c1)O[C@H](CN(C)C(=O)Nc1ccccc1)[C@H](C)CN([C@@H](C)CO)S2(=O)=O	–	–	·	·	–	·	·
CCOc1ccc(NC(=S)N(CCN2CCOCC2)Cc2ccc3c(c2)CCCN3CC)cc1	–	39	–	–	–	–	–
CNc1sc(C(=O)c2ccc(F)cc2)c(N)c1-c1nc2ccccc2s1	·	·	–	–	–	–	·
CC1Cc2ccccc2N1C(=O)c1ccc(N2CCCC2)c([N+](=O)[O-])c1 (stereo not drawn)	–	–	–	–	–	–	–
COc1cccc(=O)c2c(C)n(-c3ccc(C(=O)O)cc3)c(C)c12	–	–	–	–	·	–	·
C[C@@H]1CN([C@H](C)CO)C(=O)Cc2cc(N(C)C)ccc2O[C@H]1CN(C)Cc1ccc(Cl)c(Cl)c1	·	·	·	·	–	·	·
CCN(CC)c1ccc(CN2CCC(C(=O)NCc3ccc(C)cc3)CC2)cc1	–	?	–	–	·	·	–
CCCNC(=O)C[C@@H]1CC[C@@H]2[C@@H](COc3ccc(NC(=O)Nc4cccc(C)c4)cc3C(=O)N2C)O1	–	–	·	·	–	·	·

High-throughput results (PubChem)
